The source of these data is PubChem BioAssay.

Each structure is given as a SMILES string. Calls of active or inactive are those of the source.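 Rule for the calls, unless noted: active = viability loss from added drug above about 55%, and viability with drug at most 40%, in both replicates (limit read from the data, passing the limit was not always enough); inconclusive = both conditions met in only one replicate; inactive = neither replicate meets both conditions.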

By viability is commonly meant a read-out of living cells in per cent, often relative to untreated cells. Broadly, the inhibition is the change of the read-out against control, counted positive when it falls.

Test [1] is described as follows: HUVEC growth inhibition – cell-based, human, primary screen (AID 575;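 active = viability at or below 30% in both replicate assays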;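 note: 100% = median of untreated cell wells with 0.1% DMSO on each plate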). The conditions noted are these: HUVEC proliferation, CellTiter-Glo luminescence, 72 h; at 10 µM; stronger effect = lower value. Background: Cellular ATP, detected with luciferase, serves as a proxy for viable cell number.
Test [2] is described as follows: growth inhibitors of H69AR lung tumor, primary screen, human, duplicate replicates (AID 580;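 active = viability at or under a set limit in both replicates, limit being median viability minus 3 SD, cut at about 48% in these data, passing the limit was not always enough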;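 note: 100% = mean luminescence of untreated wells and 0% = no signal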). Particulars: H69AR lung tumor cells viability, ATP luminescence, 72 h; at 10 µM; stronger effect = lower value.
Test [3] can be described thus: reversal of MRP1-mediated doxorubicin resistance, pilot screen, H69AR cells, doxorubicin co-treatment (AID 601). Particulars: CellTiter-Glo, 72 h, at 10 µM; for differential viability (reversal): stronger effect = higher value.
Test [4] in a line: 384-well plate pilot, post-Golgi transport modulator project, inhibition of yeast transport mutant growth (AID 636; in the data active = inhibition above about 31%). The conditions noted are these: absorbance 615 nm, about 18 h, stronger effect = higher value.
The nature of test [5]: growth suppression of yeast trafficking mutant, preliminary HTS, modulators of trafficking downstream of Golgi apparatus project, 1536-format plate, OD 615 nm (AID 637; in the data active = inhibition above about 30%). The conditions noted are these: yeast transport mutant growth, absorbance 615 nm, 18 h; stronger effect = higher value.
The mark [6] stands for this setting: H69AR cells + 2 uM doxorubicin, measured here: viability with 2 uM doxorubicin, stronger effect = lower value.
Setting [7] is: H69AR cells, compound alone cytotoxicity.

Regarding `Cc1ccccc1CN1CCN(C(=O)c2cccc(F)c2)CC1`, the viability in test [1] was 94.7% (inactive); in test [2] it was 101% (inactive); in test [3] (setting [6]), 96.9%; in test [3] (setting [7]) it was 101%. For the same compound, the differential viability (reversal) in test [3] (H69AR cells + 2 uM doxorubicin) is 4.51% (inactive). Besides, the results for the inhibition in test [4] and in test [5] were -1.87% (inactive) and -0.16% (inactive), respectively.
Regarding `c1ccc2[nH]c(CSc3nnc(-c4ccncc4)o3)nc2c1`, the viability in test [1] was 104% (inactive); in test [2], 90.9% (inactive); in test [3] (setting [6]), 96.7%; in test [3] (setting [7]), 90.9%. Further, the differential viability (reversal) in test [3] (H69AR cells + 2 uM doxorubicin) was -5.82% (inactive). Besides, the results for the inhibition in test [4] and in test [5] were -2.24% (inactive) and 2.06% (inactive), respectively.
On to `O=C(O)c1ccc(-n2nnnc2Oc2ccccc2C(=O)N2CCOCC2)cc1`, for which the viability in test [1] is 108% (inactive); in test [2] it was 102% (inactive); in test [3] (setting [6]), 85.7%; in test [3] (setting [7]), 102%. In addition, the differential viability (reversal) in test [3] (H69AR cells + 2 uM doxorubicin) is 16.1% (inactive). The inhibition is -1.97% (inactive) in test [4] and -2.7% (inactive) in test [5].
With `CN(C)S(=O)(=O)N1CCN(S(=O)(=O)c2ccc(F)cc2)CC1`, the viability was 90.7% (inactive) in test [1], 101% (inactive) in test [2], 96.1% in test [3] (setting [6]) and 101% in test [3] (setting [7]). For the same compound, the differential viability (reversal) in test [3] (H69AR cells + 2 uM doxorubicin) is 4.42% (inactive). In addition, the inhibition is 2.8% (inactive) in test [4] and -2.22% (inactive) in test [5].
Turning to `COc1ccc(C)cc1NC(=O)CCN1CCCC1`, the viability in test [1] was 105% (inactive); in test [2], 97.5% (inactive); in test [3] (setting [6]) it was 87.7%; in test [3] (setting [7]), 97.5%. Also, in test [3] (H69AR cells + 2 uM doxorubicin), the differential viability (reversal) was 9.77% (inactive). Moreover, the results for the inhibition in test [4] and in test [5] were -6.13% (inactive) and 1.11% (inactive), respectively.
Turning to `O=C(NCCc1ccccc1)c1cc(-c2ccco2)on1`, the viability in test [1] was 81.3% (inactive); in test [2] it was 88.6% (inactive). The inhibition is -4.08% (inactive) in test [4] and 7.94% (inactive) in test [5].
As to `COC(=O)c1ccc(NC2(C#N)C(=O)Nc3ccccc32)cc1` (stereo not drawn), the viability in test [1] is 69.2% (inactive); in test [3] (setting [6]) it was 58.2%; in test [3] (setting [7]), 42.1%. Further, the differential viability (reversal) in test [3] (H69AR cells + 2 uM doxorubicin) is -16.1% (inactive). For the same compound, the inhibition in test [4] was -5.33% (inactive); in test [5], 3.97% (inactive).
For the compound `COc1ccc(Cn2c(C)nc3c(c2=O)c2nc4ccccc4nc2n3Cc2ccco2)cc1`, the viability was 62% (inactive) in test [1], 30.8% in test [3] (setting [6]) and 34.6% in test [3] (setting [7]). Also, the differential viability (reversal) in test [3] (H69AR cells + 2 uM doxorubicin) was 3.86% (inactive). Besides, the inhibition in test [4] was -1.71% (inactive); in test [5], 5.56% (inactive).
Regarding `COC(=O)C(F)(F)Sc1c(C)[nH]c2ccccc12`, the viability in test [2] was 92.2% (inactive); in test [3] (setting [6]), 90.6%; in test [3] (setting [7]), 92.2%. For the same compound, the differential viability (reversal) in test [3] (H69AR cells + 2 uM doxorubicin) is 1.54% (inactive). In addition, the inhibition was -2.37% (inactive) in test [4] and -1.43% (inactive) in test [5].
In the case of `CCOC(=O)c1cc2sccc2n1CC(=O)Nc1ccc2c(c1)OCCO2`, the values for the viability in test [1], in test [3] (setting [6]) and in test [3] (setting [7]) were 87.4% (inactive), 65.2% and 72.6%, respectively. In addition, in test [3] (H69AR cells + 2 uM doxorubicin), the differential viability (reversal) is 7.47% (inactive). The results for the inhibition in test [4] and in test [5] were -6.1% (inactive) and 0.95% (inactive), respectively.
For the compound `CSc1ccc2c(c1)N(CCC1CCCCN1C)c1ccccc1S2` (stereo not drawn), the viability in test [1] was 2.44% (active); in test [3] (setting [6]) it was 1.26%; in test [3] (setting [7]), 1.93%. Also, the differential viability (reversal) in test [3] (H69AR cells + 2 uM doxorubicin) was 0.67% (inactive).
Consider `CC(=O)Oc1cccc(/C=c2\sc3nc(-c4ccco4)nn3c2=O)c1`, for which the results for the viability in test [1], in test [3] (setting [6]) and in test [3] (setting [7]) were 56.6% (inactive), 55.8% and 52.2%, respectively. Besides, the differential viability (reversal) in test [3] (H69AR cells + 2 uM doxorubicin) was -3.61% (inactive). For the same compound, the inhibition in test [4] is -0.91% (inactive); in test [5] it was 1.27% (inactive).
On to `CC(C)(C)n1nnnc1CN(Cc1ccco1)Cc1cc2cc3c(cc2[nH]c1=O)OCO3`, for which the viability in test [1] is 78% (inactive); in test [3] (setting [6]), 68%; in test [3] (setting [7]), 59.3%. For the same compound, the differential viability (reversal) in test [3] (H69AR cells + 2 uM doxorubicin) is -8.75% (inactive). Also, the inhibition was -8% (inactive) in test [4] and 0.16% (inactive) in test [5].
For `CCCCCCCCNC(C)C(O)c1ccc(SC(C)C)cc1` (stereo not drawn), the viability in test [1] is 2.21% (active); in test [3] (setting [6]), 1.44%; in test [3] (setting [7]) it was 1.16%. Also, in test [3] (H69AR cells + 2 uM doxorubicin), the differential viability (reversal) was -0.28% (inactive).
The matching figures for `COc1ccc(CCN2CCC(Nc3nc4ccccc4n3Cc3ccc(F)cc3)CC2)cc1`: 1.47% (active), 0.36%, 0.52% and 0.16% (inactive).
With `COc1cccc2c1C(=O)c1c(O)c3c(c(O)c1C2=O)C[C@@](O)(C(=O)CO)C[C@@H]3O[C@H]1C[C@H](N)[C@H](O)[C@H](C)O1`, the values for the viability in test [1], in test [3] (setting [6]) and in test [3] (setting [7]) were 22.1% (active), 25.6% and 18%, respectively. In test [3] (H69AR cells + 2 uM doxorubicin), the differential viability (reversal) was -7.64% (inactive). The inhibition in test [4] was 0.26% (inactive); in test [5], 3% (inactive).
Consider `Cc1cc(C)c(C(=O)CSc2nnc(-c3ccccc3Br)o2)cc1C`, for which the viability was 73.1% (inactive) in test [2], 75.8% in test [3] (setting [6]) and 73.1% in test [3] (setting [7]). Besides, in test [3] (H69AR cells + 2 uM doxorubicin), the differential viability (reversal) is -2.75% (inactive). The inhibition in test [4] was -3.87% (inactive); in test [5], 3.49% (inactive).
For `COCCCNC(=O)c1c(N)n(-c2cccc(S(N)(=O)=O)c2)c2nc3ccccc3nc12`, the viability in test [2] was 67.2% (inactive); in test [3] (setting [6]), 75.4%; in test [3] (setting [7]), 67.2%. Also, the differential viability (reversal) in test [3] (H69AR cells + 2 uM doxorubicin) was -8.22% (inactive). The inhibition in test [4] was -4.13% (inactive); in test [5], -0.79% (inactive).
Take `CN(C)c1ccc(/C=C/C(O)=C2/C(=O)N(C)C3(C)CC2c2ccccc2O3)cc1` (stereo not drawn): the viability is 55.4% (inactive) in test [1], 44.6% in test [3] (setting [6]) and 37.5% in test [3] (setting [7]). Further, the differential viability (reversal) in test [3] (H69AR cells + 2 uM doxorubicin) is -7.07% (inactive). Moreover, the inhibition is -2.47% (inactive) in test [4] and -12.7% (inactive) in test [5].
For the compound `N#CC(C(=O)NCCc1ccccc1)c1nc2ccccc2nc1N1CCOCC1` (stereo not drawn), the viability in test [1] is 82.7% (inactive); in test [3] (setting [6]), 62.6%; in test [3] (setting [7]) it was 59.2%. Further, in test [3] (H69AR cells + 2 uM doxorubicin), the differential viability (reversal) is -3.4% (inactive). In addition, the inhibition in test [4] was -0.53% (inactive); in test [5] it was -5.71% (inactive).
As for `NC(=O)SCC(=O)Nc1cccc(Cl)c1`, the viability in test [1] was 58.4% (inactive); in test [3] (setting [6]), 56.8%; in test [3] (setting [7]), 66.4%. Moreover, the differential viability (reversal) in test [3] (H69AR cells + 2 uM doxorubicin) is 9.55% (inactive). Besides, the inhibition was -5.19% (inactive) in test [4] and 2.06% (inactive) in test [5].
